According to PubChem BioAssay (NCATS):
Inconclusive results are not listed. Activity calls are given as the source filed them. Calls come from the whole dose curve; as a rule, active = well fitted curve in the direction sought with a large enough effect; inconclusive = small, poorly fitted or top-dose-only effect, or another doubt; inactive = no such curve, though single readings can be large; an effect the other way counts as inactive or inconclusive.

Experiments:
[1] = A2780 Cisplatin Sensitive Ovarian Cancer Cell Toxicity qHTS against the NCATS CANVASS Library (AID 1347353); settings: A2780 ovarian cancer viability, ATPLite luminescence, 72 h; series mostly up to 46.1 µM; note: nearly all actives have a fitted effect of over 60% in size
Procedure, shortened: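 A2780 cells, 750/well, settled 4 h at 37 °C, then treated with an 11-point compound series for 72 h. Viability was read as ATPLite luminescence after 10 min at room temperature, with bortezomib as control.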

[2] = UWB1.289-WTBRCA1 Cancer Cell Toxicity qHTS against the NCATS CANVASS Library (AID 1347354); settings: UWB1.289-WTBRCA1 viability, CellTiter-Glo luminescence, 72 h; series mostly up to 38.3 µM
Source text: (§1) Natural products and their derivatives continue to be wellsprings of nascent therapeutic potential. However, many laboratories have limited resources for biological evaluation, leaving their previously isolated or synthesized compounds largely or completely untested. To address this issue, the Canvass library of natural products was assembled (https://tripod.nih.gov/canvass), in collaboration with academic and industry researchers, for quantitative high-throughput screening (qHTS) across a diverse set of cell-based and biochemical assays. The pure (>85% purity by liquid chromatography/mass spectrometry [LC/MS]) Canvass library of 346 natural products were submitted by 45 academic laboratories and companies around the world. We collected pure natural products to circumvent deconvolution and structure elucidation due to time and resource limitations. The library was formatted into 1536-well plates and evaluated in 50 qHTS (in an 11-pnt concentration series) bioassays with broad scope of disease-relevant mechanisms. The resulting data set from 50 different assays was then systematically analyzed to identify overall trends and specific natural products with interesting biological activities. Reported herein are the results of each individual qHTS and their corresponding assay protocol. National Center for Advancing Translational Sciences (NCATS), Rockville, MD National Institute of Health (NIH), Bethesda, Maryland
Cancer Cell Toxicity COV-362, OV-KATE, OV-SAHO, UWB1.289, UWB1.289-WTBRCA1, HEK-293, HPAF-II, Panc-1005, SW1088, and U-118MG-screen protocol. 1. In a 1536 well, white solid bottom tissue culture plates (Corning 7494), corresponding cells (COV-362, OV-KATE, OV-SAHO, UWB1.289, UWB1.289-WTBRCA1, HEK-293, HPAF-II, Panc-1005, SW1088, or U-118MG) were dispensed in each well at a final concentration of 1000 cells / well (6uL volume) using the Multidrop Combi (Thermo Fisher Scientific) dispenser. 2. […] Luminescence signal was acquired via the ViewLux plate reader (PerkinElmer) using a clear filter, 2 second exposure and 2x binning settings.

[3] = HPAF-II 24hr Apoptosis Induction qHTS against the NCATS CANVASS Library (AID 1347356); settings: HPAF-II caspase-3/7 Caspase-Glo luminescence; series mostly up to 46.1 µM
Procedure, shortened: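 HPAF-II cells (500/well) exposed to compounds in 11-point series for 24 h at 37 degrees C; caspase-3/7 activity read by Caspase-Glo luminescence after 15 min at room temperature. Doxorubicin titration as control.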

[4] = HEK293 18hr Apoptosis Induction qHTS against the NCATS CANVASS Library (AID 1347357); settings: HEK293 caspase-3/7 Caspase-Glo luminescence; series mostly up to 46.1 µM
Procedure, shortened: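 Cells seeded at 500/well in DMEM + 10% FBS. Compounds pinned, 11 concentrations. 18 h, 37 degrees C/5% CO2. Caspase-Glo 3/7 added, 15 min RT dark, luminescence read.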

[5] = HPAF-II 12hr Apoptosis Induction qHTS against the NCATS CANVASS Library (AID 1347358); settings: HPAF-II caspase-3/7 Caspase-Glo luminescence; series mostly up to 46.1 µM
Source text: as §1, with “protocol. The Caspase-Glo (R) (Promega) is a homogeneous, luminescent assay that measures caspase activity. The detection substrate contains tetrapeptide sequence DEVD in an "add-mix-measure" format. The reagent generates a luminescent signal produced by a thermostable luciferase. The luminescence is proportional to the amount of caspase activity in the assay reaction.” for “protocol.”
Cancer Cell Apoptosis Assay 1. […] Luminescence signal was acquired via the ViewLux plate reader (PerkinElmer) using a clear filter, 20 second exposure and 2x binning settings.

[6] = HEK293 24hr Apoptosis Induction qHTS against the NCATS CANVASS Library (AID 1347359); settings: HEK293 caspase-3/7 activation, Caspase-Glo luminescence; series mostly up to 46.1 µM
Procedure, shortened: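 Caspase-3/7 activation measured as luminescence from the DEVD-based Caspase-Glo reagent, 15 min at room temperature, following 24-hour compound treatment of HEK293 cells.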

[7] = HPAF-II 18hr Apoptosis Induction qHTS against the NCATS CANVASS Library (AID 1347360); settings: HPAF-II caspase-3/7 luminescence; series mostly up to 46.1 µM
Procedure, shortened: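 Seed HPAF-II cells at 500/well in DMEM + 10% FBS, pin-transfer compounds, incubate 18 hours at 37 degrees C/5% CO2, add Caspase-Glo 3/7 reagent, wait 15 min, read luminescence.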

[8] = HEK293 12hr Apoptosis Induction qHTS against the NCATS CANVASS Library (AID 1347361); settings: HEK293 caspase-3/7 Caspase-Glo luminescence; series mostly up to 46.1 µM
Procedure, shortened: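 Cells are seeded, dosed with an 11-point compound series and incubated 12 hours. Caspase-3/7 activity is detected by luminescent DEVD-substrate reagent after 15 minutes at room temperature.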

[9] = HEK-293 Cancer Cell Toxicity qHTS against the NCATS CANVASS Library (AID 1347355); settings: HEK-293 viability, CellTiter-Glo luminescence, 72 h; series mostly up to 46.1 µM; note: nearly all actives have a fitted effect of over 65% in size
Procedure, shortened: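 Cells at 1000/well were given compound 4 h after plating in an 11-point series. Viability was read by CellTiter-Glo luminescence after 72 h at 37 degrees C.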

[10] = tested on: NAD(P)H diaphorase (Clostridium kluyveri); test: Diaphorse counterscreen qHTS: Assay Interference Panel against the NCATS CANVASS Library (AID 1347362); settings: Diaphorase enzyme, resazurin to resorufin fluorescence; series mostly up to 57.5 µM
Procedure, shortened: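 Counterscreen for coupling-enzyme interference: resorufin fluorescence from resazurin/NADH turnover, read after 5 min at room temperature. Compounds were tested over an 11-point series after 15 min dark preincubation with diaphorase in PBS-Tween.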

Measured: outcome

O=C(O)C(O)Cc1ccc(O)c(O)c1 (configuration not stated)
not listed: [9] | [10]
inactive: all other assays above

O=c1cc(-c2ccccc2)oc2cc(O)c(O)c(O)c12
not listed: [10]
inactive: all other assays above

COC(=O)[C@@H]1[C@H]2C[C@H]3c4[nH]c5ccccc5c4CCN3C[C@@H]2CC[C@@H]1O
inactive: all assays above
